Data published in PubChem BioAssay (Tox21).
Results filed as inconclusive are left out. Active and inactive are the calls of the source. Calls come from the whole dose curve; as a rule, active = well fitted curve in the direction sought with a large enough effect in the repeat runs; inconclusive = weak or mixed curves; inactive = no such curve, though single readings can be large; an effect the other way counts as inactive or inconclusive.

What was measured:
[1] = qHTS RealTime-Glo MT Cell Viability Assay in HepG2 cells - 40 hour (AID 1224870); note: nearly all actives have a fitted effect of over 50% in size
How it was run: (§1)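 Real-time viability: cells seeded at 600 per well together with NanoLuc and cell-permeant prosubstrate, compounds added after 5 h incubation. Luminescence tracked at 0, 8, 16, 24, 32 and 40 h of exposure.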

[2] = A CellTox Green Cytotoxicity Assay to monitor cytotoxicity in HEK293 cells - 40 hour (AID 1224871); note: nearly all actives have a fitted effect of over 45% in size
How it was run: (§2)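 Homogeneous no-lysis format: HEK293 cell suspension mixed with CellTox Green reagent, seeded, incubated 5 h at 37 C/5% CO2, then dosed by pintool with compound in DMSO.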

[3] = qHTS RealTime-Glo MT Cell Viability Assay in HepG2 cells - 8 hour (AID 1224873); note: nearly all actives have a fitted effect of over 55% in size
How it was run: as §1

[4] = A CellTox Green Cytotoxicity Assay to monitor cytotoxicity in HEK293 cells - 24 hour (AID 1224875); note: series mostly up to about 77 µM; nearly all actives have a fitted effect of over 45% in size
How it was run: as §2

[5] = A CellTox Green Cytotoxicity Assay to monitor cytotoxicity in HepG2 cells - 16 hour (AID 1224876); note: nearly all actives have a fitted effect of over 45% in size; note: potency is the fitted concentration of half-maximal effect
How it was run: (§3)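 Fluorescent DNA-binding dye, 600 HepG2 cells/well, 5 h preincubation then compound in DMSO; same plates read at 0–40 h, 37 C.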

[6] = qHTS RealTime-Glo MT Cell Viability Assay in HepG2 cells - 32 hour (AID 1224877); note: nearly all actives have a fitted effect of over 55% in size; note: potency is the fitted concentration of half-maximal effect
How it was run: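 Compound treatment began 5 h after plating HepG2 cells (600/well) with NanoLuc luciferase and prosubstrate. Plates stayed at 37 C for 40 h; luminescence was captured at six time points, 0 h through 40 h.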

[7] = A CellTox Green Cytotoxicity Assay to monitor cytotoxicity in HepG2 cells - 24 hour (AID 1224878); note: nearly all actives have a fitted effect of over 45% in size; note: potency is the fitted concentration of half-maximal effect
How it was run: as §3

[8] = A CellTox Green Cytotoxicity Assay to monitor cytotoxicity in HepG2 cells - 40 hour (AID 1224879); note: nearly all actives have a fitted effect of over 40% in size; note: potency is the fitted concentration of half-maximal effect
How it was run: as §3

[9] = qHTS RealTime-Glo MT Cell Viability Assay in HEK293 cells - 16 hour (AID 1224872); note: nearly all actives have a fitted effect of over 50% in size; note: potency is the fitted concentration of half-maximal effect
How it was run: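 Quantitative high-throughput screen of the Tox21 10K library in HEK293: cells and RealTime-Glo reagents plated together, compound added at 5 h, luminescence monitored through 40 h at 37 C.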

[10] = qHTS RealTime-Glo MT Cell Viability Assay in HEK293 cells - 40 hour (AID 1224874); conditions: RealTime-Glo luminescence; max response: hits give low values; note: nearly all actives have a fitted effect of over 50% in size; note: potency is the fitted concentration of half-maximal effect
How it was run: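 Measured as luminescence from the same continuously cultured HEK293 wells at successive time points (0, 8, 16, 24, 32, 40 h) after compound addition. Reagent present from seeding; dosing at 5 h; incubation 37 C.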
% is set by controls: 0 for no effect and ±100 for the full control effect.

O=[N+]([O-])c1cc(C(F)(F)F)cc([N+](=O)[O-])c1Cl
inactive: Potency [1] | Potency [2] | Potency [3] | Potency [4] | Potency [5] | Potency [6] | Potency [7] | Potency [8]

Clc1cccc(SC2CCNCC2)n1
inactive: Potency [1] | Potency [9] | Potency [3] | max response [10] 1.39% | Potency [4] | Potency [5] | Potency [6] | Potency [7] | Potency [8]

Cc1c(F)c(F)c(COC(=O)C2C(/C=C(\Cl)C(F)(F)F)C2(C)C)c(F)c1F (stereo not drawn)
inactive: Potency [1] | Potency [9] | Potency [3] | max response [10] 6.54% | Potency [4] | Potency [5] | Potency [6] | Potency [7] | Potency [8]

O=C1c2ccccc2C(=O)C1C(=O)C(c1ccccc1)c1ccccc1
inactive: Potency [1] | Potency [9] | Potency [3] | max response [10] 3.22% | Potency [4] | Potency [5] | Potency [6] | Potency [7] | Potency [8]

O=C(CBr)OCc1ccccc1
inactive: Potency [1] | Potency [2] | Potency [3] | Potency [4] | Potency [5] | Potency [6] | Potency [7] | Potency [8]

CCCCC(CC)COP(=O)(Oc1ccccc1)Oc1ccccc1 (stereo not drawn)
inactive: Potency [1] | Potency [9] | Potency [3] | max response [10] -24.3% | Potency [4] | Potency [5] | Potency [6] | Potency [7] | Potency [8]

C#CCOC(C(=O)OCCN(C)C)(c1ccccc1)c1ccccc1
inactive: Potency [1] | Potency [9] | Potency [3] | max response [10] -21.3% | Potency [4] | Potency [5] | Potency [6] | Potency [7] | Potency [8]

COc1c(C(C)(C)C)cc([N+](=O)[O-])c(C)c1[N+](=O)[O-]
inactive: Potency [1] | Potency [9] | Potency [3] | max response [10] 1.56% | Potency [4] | Potency [5] | Potency [6] | Potency [7] | Potency [8]

Nc1ccc(N=Nc2ccc(-c3ccc(N=Nc4c(S(=O)(=O)O)cc5cc(S(=O)(=O)O)c(N=Nc6ccccc6)c(O)c5c4N)cc3)cc2)c(N)c1
inactive: Potency [1] | Potency [9] | Potency [3] | max response [10] 23.2% | Potency [4] | Potency [5] | Potency [6] | Potency [7] | Potency [8]

O=C1CN=C(c2ccccc2)c2cc(Cl)ccc2N1CC1CC1
inactive: Potency [1] | Potency [2] | Potency [3] | Potency [4] | Potency [5] | Potency [6] | Potency [7] | Potency [8]

C=CC(=O)OC(C)(C)C
inactive: Potency [1] | Potency [9] | Potency [3] | max response [10] 13.5% | Potency [4] | Potency [5] | Potency [6] | Potency [7] | Potency [8]

COP(=S)(Oc1cc(Cl)c(Br)cc1Cl)c1ccccc1 (stereo not drawn)
inactive: Potency [1] | Potency [2] | Potency [3] | Potency [4] | Potency [6]

C=COC(C)=O
inactive: Potency [1] | Potency [9] | Potency [3] | max response [10] 2.49% | Potency [4] | Potency [5] | Potency [6] | Potency [7] | Potency [8]

CCOC(=O)[C@]1(c2ccccc2)Oc2ccccc2[C@@H]1N
inactive: Potency [1] | Potency [3] | Potency [4] | Potency [5] | Potency [6] | Potency [7] | Potency [8]

CN1C[C@H](CNC(=O)OCc2ccccc2)C[C@@H]2c3cccc4c3c(cn4C)C[C@H]21
inactive: Potency [2] | Potency [3] | Potency [4]
active: Potency [9] 21.3 µM | Potency [10] 23.9 µM | Potency [5] 23.9 µM | Potency [6] 23.9 µM | Potency [7] 26.8 µM | Potency [8] 23.9 µM

CCCC(Cn1cncn1)c1ccc(Cl)cc1Cl (stereo not drawn)
inactive: Potency [1] | Potency [6]
active: Potency [10] 21.9 µM

CNP(=O)(OC)Oc1ccc(C(C)(C)C)cc1Cl (stereo not drawn)
active: Potency [8] 54.9 µM
inactive: Potency [1] | Potency [3] | Potency [6]

COC(=O)C(Cl)C(=O)OC
inactive: Potency [2] | Potency [9] | Potency [3] | max response [10] -20.1% | Potency [4] | Potency [5] | Potency [6] | Potency [7] | Potency [8]

OC(c1ccc(Cl)cc1)(c1ccc(Cl)cc1)c1cccnc1
inactive: Potency [1] | Potency [4] | Potency [5] | Potency [7] | Potency [8]
active: Potency [9] 38.9 µM | Potency [10] 38.9 µM

O=C=Nc1ccc(Cl)cc1
inactive: Potency [2] | Potency [9] | Potency [3] | max response [10] -3% | Potency [4] | Potency [5] | Potency [6] | Potency [7]

CCCC(=O)Cl
inactive: Potency [2] | Potency [9] | Potency [3] | max response [10] 17% | Potency [4] | Potency [5] | Potency [6] | Potency [7] | Potency [8]

C[C@H]1CNCCc2ccc(Cl)cc21
inactive: Potency [2] | Potency [9] | Potency [3] | max response [10] -6.61% | Potency [4] | Potency [5] | Potency [6] | Potency [7] | Potency [8]

CCC(Cl)CCl (stereo not drawn)
inactive: Potency [2] | Potency [9] | Potency [3] | max response [10] 2.27% | Potency [4] | Potency [5] | Potency [6] | Potency [7] | Potency [8]

C/C=C/C=O
inactive: Potency [2] | Potency [9] | Potency [3] | max response [10] 5.18% | Potency [4] | Potency [5] | Potency [6] | Potency [7] | Potency [8]

CC1(C)CCC(Cc2ccc(Cl)cc2)C1(O)Cn1cncn1 (stereo not drawn)
inactive: Potency [1] | Potency [4] | Potency [6]
active: Potency [9] 24.5 µM | Potency [10] 24.5 µM | Potency [5] 54.9 µM | Potency [8] 54.9 µM

O=C(Nc1ccccc1)Nc1cnns1
inactive: Potency [1] | Potency [3] | Potency [4] | Potency [5] | Potency [6] | Potency [7] | Potency [8]
active: Potency [10] 27.5 µM

CC[C@H]1C[C@H]2[C@@H]3CCC4=CC(=O)CC[C@@H]4[C@H]3CC[C@]2(C)[C@H]1O
active: Potency [10] 23.9 µM | Potency [8] 21.3 µM
inactive: Potency [1] | Potency [3] | Potency [4] | Potency [5] | Potency [6]

Clc1ccc(C(OCCN2CCCCC2)c2ccccc2)cc1 (stereo not drawn)
inactive: Potency [1] | Potency [3] | Potency [6]
